Data from PubChem BioAssay (Tox21).
Inconclusive results are not listed. Where a call stands in place of a potency, no number is given. The source made the active and inactive calls. Unless noted, calls follow the shape of the dose curve; as a rule, active = well fitted curve in the direction sought with a large enough effect in the repeat runs; inconclusive = weak or mixed curves; inactive = no such curve, though single readings can be large; an effect the other way counts as inactive or inconclusive.

Key:
[1] = qHTS assay to identify small molecule antagonists of the progesterone receptor (PR) signaling pathway - cell viability counter screen (AID 1346798); conditions: PR-UAS-bla HEK293T viability, CellTiter-Glo luminescence, 16 h; series mostly up to 92.4 µM; also: nearly all actives have a fitted effect of over 50% in size
In short: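 Same-well multiplex: after 16 hr at 37C with compound and R5020 stimulation, HEK293T cells carrying a UAS-bla reporter received LiveBLAzer substrate (2 hr RT), then CellTiter-Glo (30 min RT) for luminescent viability.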

[2] = qHTS assay to identify small molecule agonists of the progesterone receptor (PR) signaling pathway - cell viability counter screen (AID 1346799; calls by dose curve; also: nearly all actives have a fitted effect of over 45% in size; also: potency is read from the fitted curve at half-maximal effect); conditions: PR-UAS-bla HEK293T viability, CellTiter-Glo luminescence, 16 h; series mostly up to 92.4 µM
In short: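 Counter screen for cytotoxicity: compound-treated PR-UAS-bla HEK293T cells (16 hr, 37C, 5% CO2) were assayed with CellTiter-Glo, luminescence measured after 30 min at room temperature.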

[3] = qHTS assay to identify small molecule antagonists of the TGF-beta/Smad signaling pathway - cell viability counter screen (AID 1346824); conditions: SBE-bla HEK293T viability, CellTiter-Glo luminescence; series mostly up to 76.8 µM; also: nearly all actives have a fitted effect of over 50% in size
In short: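 Cytotoxicity counter-screen run in the same wells as the beta-lactamase Smad reporter read: CellTiter-Glo luminescence after 30 min at room temperature. HEK 293T SBE-bla cells had 5 hr compound exposure at 37 C with TGF-beta1 (0.25 ng/mL stock).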

[4] = qHTS assay to identify small molecule agonists of the TGF-beta/Smad signaling pathway (AID 1346859; active = well fitted activation curve with a large enough effect in the signal ratio in the repeat runs, not every such curve was filed as active; the % refers to the signal ratio); conditions: SBE-bla HEK293T, TGF-beta/Smad beta-lactamase reporter, 5 h; series mostly up to 76.8 µM
In short: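 Smad-responsive beta-lactamase reporter cells (HEK 293T) received compounds from DMSO stocks after overnight attachment, were incubated 5 hr, then treated 2 hr with FRET substrate before dual-emission fluorescence measurement (405 nm excitation).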

[5] = target: Thyrotropin-releasing hormone receptor (Homo sapiens) (UniProt P34981); assay: qHTS assay to identify small molecule antagonists of the thyrotropin-releasing hormone receptor (TRHR) signaling pathway (AID 1346877; active = well fitted inhibition curve with a large enough effect in the repeat runs, not every such curve was filed as active); conditions: TRHR-HEK293, TRH-induced calcium fluorescence, antagonist mode; series mostly up to 51.3 µM
Chain of Thyrotropin-releasing hormone receptor (Homo sapiens) (P34981 whole entry, looked up): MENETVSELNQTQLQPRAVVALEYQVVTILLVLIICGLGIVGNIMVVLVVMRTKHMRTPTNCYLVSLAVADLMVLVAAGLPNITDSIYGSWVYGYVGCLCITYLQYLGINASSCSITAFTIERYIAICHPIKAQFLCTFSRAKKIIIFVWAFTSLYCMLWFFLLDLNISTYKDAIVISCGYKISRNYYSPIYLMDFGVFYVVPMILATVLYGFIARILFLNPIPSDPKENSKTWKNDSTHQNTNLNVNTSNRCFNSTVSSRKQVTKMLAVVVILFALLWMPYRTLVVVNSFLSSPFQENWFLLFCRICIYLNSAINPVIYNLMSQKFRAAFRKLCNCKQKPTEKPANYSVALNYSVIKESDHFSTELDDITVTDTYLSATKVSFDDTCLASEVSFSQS
In short: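 Human TRHR in HEK293 cells; inhibition of the intracellular calcium rise triggered by 1 nM TRH was followed by fluorescence over 3 min. Compounds were run at 15 concentrations, three replicates each.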

[6] = target: Thyrotropin-releasing hormone receptor (Homo sapiens) (UniProt P34981); assay: qHTS assay to identify small molecule agonists of the thyrotropin-releasing hormone receptor (TRHR) signaling pathway (AID 1346891; calls by dose curve;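 also: HEK293 cells expressing TRHR with calcium dye readout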); conditions: TRHR-HEK293 calcium fluorescence, agonist mode; series mostly up to 57.6 µM
In short: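 Agonist-mode calcium mobilisation screen: TRHR-transfected HEK293 cells cultured overnight (18 h), dye-loaded for 2 h at 37 °C, exposed to compounds, and monitored by fluorescence for 3 min.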

[7] = Human pregnane X receptor (PXR) small molecule agonists, qHTS cell viability counter screen (AID 1346977); conditions: PXR-Luc HepG2 viability, CellTiter-Fluor, 24 h; series mostly up to 92.4 µM; also: nearly all actives have a fitted effect of over 50% in size
In short: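 Measures live-cell protease fluorescence (CellTiter-Fluor) in PXR-Luc HepG2 cells treated 24hr with compounds at 37C. Cells had 5hr to attach before pin transfer of DMSO solutions.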

[8] = Caspase-3/7 induction in CHO-K1 cells by small molecules, qHTS cell viability counter screen (AID 1346979); conditions: CellTiter-Fluor fluorescence, 17 h; series mostly up to 92.4 µM; also: nearly all actives have a fitted effect of over 35% in size; also: potency is read from the fitted curve at half-maximal effect
In short: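 In the same wells as the caspase read, viability of compound-treated wild-type CHO-K1 cells was assessed using CellTiter-Fluor, added after 16hr at 37C and measured by fluorescence following 1hr further incubation.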

[9] = Caspase-3/7 induction in CHO-K1 cells by small molecules, qHTS assay (AID 1346980); conditions: CHO-K1 caspase-3/7 induction, Caspase-Glo luminescence, 17 h; series mostly up to 92.4 µM; also: nearly all actives have a fitted effect of over 15% in size
In short: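 Luminescent Caspase-Glo 3/7 read (30min, room temperature) quantified apoptosis induction. Cells were wild-type CHO-K1, treated with compound for 17hr at 37 C and 5% CO2.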

[10] = Caspase-3/7 induction in HepG2 cells by small molecules, qHTS cell viability counter screen (AID 1346981); conditions: CellTiter-Fluor fluorescence, 17 h; series mostly up to 92.4 µM; also: nearly all actives have a fitted effect of over 30% in size
In short: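 The parent HepG2 line is plated at 2,000 cells per well and rested 5 hr before compound pinning from DMSO stocks. Following a 16-hr treatment at 37 C, a fluorogenic live-cell substrate (CellTiter-Fluor) reports viability after 1 hr.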

[11] = target: Nuclear receptor subfamily 1 group I member 2 (Homo sapiens) (UniProt O75469); assay: Human pregnane X receptor (PXR) small molecule agonists, qHTS assay (AID 1346982); conditions: PXR-Luc HepG2, CYP3A4 luciferase reporter, 24 h; series mostly up to 92.4 µM; also: nearly all actives have a fitted effect of over 35% in size; also: potency is read from the fitted curve at half-maximal effect
Chain of Nuclear receptor subfamily 1 group I member 2 (Homo sapiens) (O75469 whole entry, looked up): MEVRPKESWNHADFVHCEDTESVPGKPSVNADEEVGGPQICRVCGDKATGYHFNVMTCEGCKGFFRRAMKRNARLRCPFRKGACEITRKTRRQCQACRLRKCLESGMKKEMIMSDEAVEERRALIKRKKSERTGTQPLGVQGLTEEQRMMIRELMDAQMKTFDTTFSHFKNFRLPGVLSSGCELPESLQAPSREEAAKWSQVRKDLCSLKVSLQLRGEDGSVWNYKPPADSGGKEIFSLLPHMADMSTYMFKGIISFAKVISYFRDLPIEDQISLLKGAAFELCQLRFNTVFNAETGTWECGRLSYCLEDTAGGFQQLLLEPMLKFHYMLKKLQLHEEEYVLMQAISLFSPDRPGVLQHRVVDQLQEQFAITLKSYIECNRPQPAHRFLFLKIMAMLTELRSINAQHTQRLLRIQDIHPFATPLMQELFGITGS
In short: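 After plating in 5% charcoal-stripped FBS and a 5 hr rest, PXR-Luc HepG2 cells received compounds in DMSO. Following 24 hr at 37 C, ONE-Glo was added and light output read.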

[12] = target: Cytochrome P450 2D6 (Homo sapiens) (UniProt P10635); assay: Cytochrome P450 Family 2 Subfamily D Member 6 (CYP2D6) small molecule antagonists: luciferase reporter qHTS assay (AID 1671196); conditions: P450-Glo CYP2D6 enzyme assay, luciferin luminescence, 1 h; series mostly up to 115 µM; also: nearly all actives have a fitted effect of over 50% in size; also: potency is read from the fitted curve at half-maximal effect
Chain of Cytochrome P450 2D6 (Homo sapiens) (P10635 whole entry, looked up): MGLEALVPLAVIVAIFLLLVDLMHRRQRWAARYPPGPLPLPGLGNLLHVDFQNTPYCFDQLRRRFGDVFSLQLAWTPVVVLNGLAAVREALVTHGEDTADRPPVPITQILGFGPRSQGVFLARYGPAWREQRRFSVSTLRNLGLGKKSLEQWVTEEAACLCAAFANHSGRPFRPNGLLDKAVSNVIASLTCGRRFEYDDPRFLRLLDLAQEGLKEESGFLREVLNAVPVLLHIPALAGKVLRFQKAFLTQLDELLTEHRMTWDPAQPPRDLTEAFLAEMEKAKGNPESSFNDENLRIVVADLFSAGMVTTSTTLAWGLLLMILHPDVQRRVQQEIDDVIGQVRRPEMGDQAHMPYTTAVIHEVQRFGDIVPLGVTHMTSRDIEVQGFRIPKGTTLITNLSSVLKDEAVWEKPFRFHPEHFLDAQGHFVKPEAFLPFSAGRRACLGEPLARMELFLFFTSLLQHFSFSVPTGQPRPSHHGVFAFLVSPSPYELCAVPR
In short: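 Quantitative HTS of Tox21 chemicals against CYP2D6 using a luminescent proluciferin substrate. After NADPH addition, 1 h room-temperature reaction; luminescence recorded 20 min post detection reagent.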

[13] = target: Cytochrome P450 2C19 (Homo sapiens) (UniProt P33261); assay: Cytochrome P450 Family 2 Subfamily C Member 19 (CYP2C19) small molecule antagonists: luciferase reporter qHTS assay (AID 1671197); conditions: P450-Glo CYP2C19 enzyme, luciferin luminescence, 1 h; series mostly up to 115 µM; also: nearly all actives have a fitted effect of over 65% in size; also: potency is read from the fitted curve at half-maximal effect
Chain of Cytochrome P450 2C19 (Homo sapiens) (P33261 whole entry, looked up): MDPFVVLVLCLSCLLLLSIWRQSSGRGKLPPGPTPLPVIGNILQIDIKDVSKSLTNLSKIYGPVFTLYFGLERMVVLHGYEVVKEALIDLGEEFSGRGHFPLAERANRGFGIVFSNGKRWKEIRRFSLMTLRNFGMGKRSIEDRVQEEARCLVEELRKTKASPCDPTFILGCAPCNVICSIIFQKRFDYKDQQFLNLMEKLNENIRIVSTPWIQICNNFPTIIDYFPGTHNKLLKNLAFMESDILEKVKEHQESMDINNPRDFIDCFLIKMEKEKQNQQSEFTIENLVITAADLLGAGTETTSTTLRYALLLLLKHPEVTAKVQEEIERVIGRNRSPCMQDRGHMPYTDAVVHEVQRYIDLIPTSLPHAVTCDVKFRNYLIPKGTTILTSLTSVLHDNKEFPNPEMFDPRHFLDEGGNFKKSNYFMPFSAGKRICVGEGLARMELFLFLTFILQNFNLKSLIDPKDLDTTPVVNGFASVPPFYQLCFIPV
In short: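 Quantitative high-throughput screen of the Tox21 library using CYP2C19 with proluciferin substrate. Reaction: NADPH regeneration, 37C, 1 h, after 10 min compound preincubation at room temperature. Readout: luminescence.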

[14] = target: Progesterone receptor (Homo sapiens) (UniProt P06401); assay: qHTS assay to identify small molecule antagonists of the progesterone receptor (PR) signaling pathway (AID 1346795; active = well fitted inhibition curve with a large enough effect in the signal ratio in the repeat runs, not every such curve was filed as active; the % refers to the signal ratio; also: potency is read from the fitted curve at half-maximal effect); conditions: PR-UAS-bla HEK293T, beta-lactamase FRET ratio, 16 h; series mostly up to 92.4 µM
Chain of Progesterone receptor (Homo sapiens) (P06401 whole entry, looked up): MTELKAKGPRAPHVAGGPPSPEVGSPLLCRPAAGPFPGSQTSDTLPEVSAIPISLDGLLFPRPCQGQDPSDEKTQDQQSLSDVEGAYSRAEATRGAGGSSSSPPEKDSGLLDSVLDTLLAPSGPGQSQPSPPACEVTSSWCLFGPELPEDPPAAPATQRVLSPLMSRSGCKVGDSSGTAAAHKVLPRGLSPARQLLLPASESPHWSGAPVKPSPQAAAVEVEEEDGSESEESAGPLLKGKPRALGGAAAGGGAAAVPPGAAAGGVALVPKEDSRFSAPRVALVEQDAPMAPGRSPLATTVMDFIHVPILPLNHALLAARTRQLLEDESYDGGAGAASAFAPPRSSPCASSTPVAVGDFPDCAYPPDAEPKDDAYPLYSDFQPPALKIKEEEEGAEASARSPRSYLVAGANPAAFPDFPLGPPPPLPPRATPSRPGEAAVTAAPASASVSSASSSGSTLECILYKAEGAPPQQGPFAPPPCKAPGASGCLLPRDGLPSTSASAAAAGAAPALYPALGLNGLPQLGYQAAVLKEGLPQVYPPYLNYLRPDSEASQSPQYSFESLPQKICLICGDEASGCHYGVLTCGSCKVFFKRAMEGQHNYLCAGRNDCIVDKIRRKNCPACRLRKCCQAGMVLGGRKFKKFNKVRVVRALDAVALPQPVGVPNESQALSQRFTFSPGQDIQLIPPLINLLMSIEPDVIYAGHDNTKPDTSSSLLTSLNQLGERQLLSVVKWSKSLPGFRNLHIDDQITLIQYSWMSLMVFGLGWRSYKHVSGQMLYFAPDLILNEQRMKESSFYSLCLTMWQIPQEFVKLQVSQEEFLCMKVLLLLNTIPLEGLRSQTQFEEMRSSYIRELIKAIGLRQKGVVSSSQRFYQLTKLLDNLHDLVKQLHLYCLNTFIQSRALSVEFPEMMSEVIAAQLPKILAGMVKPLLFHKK
In short: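 HEK293T PR-UAS-bla reporter cells in charcoal-stripped serum (2%) received compound after a 6 hr settling period, followed by R5020 agonist at 1 nM final; 16 hr incubation preceded the FRET substrate step and fluorescence measurement.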

[15] = qHTS assay to identify small molecule agonists of the TGF-beta/Smad signaling pathway - cell viability counter screen (AID 1346829); conditions: SBE-bla HEK293T viability, CellTiter-Glo luminescence, 5 h; series mostly up to 76.8 µM; also: top concentration of the series differs between compounds; nearly all actives have a fitted effect of over 45% in size
In short: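 Same-well cytotoxicity: CellTiter-Glo added after the 2 hr room-temperature beta-lactamase substrate step, luminescence measured 30 min later; cells had 5 hr of compound at 37 C.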

[16] = Caspase-3/7 induction in HepG2 cells by small molecules, qHTS assay (AID 1346978); conditions: HepG2 caspase-3/7 activation, Caspase-Glo luminescence, 17 h; series mostly up to 92.4 µM; also: nearly all actives have a fitted effect of over 15% in size
In short: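 Caspase-3/7 induction was measured by Caspase-Glo 3/7 luminescence (30 min, room temperature) after a 17 hr compound exposure of wild-type HepG2 cells seeded at 2,000 per well and pre-incubated 5 hr.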

[17] = target: Nuclear receptor subfamily 1 group I member 2 (Homo sapiens) (UniProt O75469); assay: CYP3A4 induction through human pregnane X receptor (PXR) by small molecules, qHTS assay (AID 1346984); conditions: DPX-2 HepG2 PXR, CYP3A4-luciferin luminescence, 24 h; series mostly up to 46.1 µM; also: nearly all actives have a fitted effect of over 40% in size
In short: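 Human PXR activation is tracked via CYP3A4 promoter-luciferase in DPX-2 (HepG2) cells. Compounds treat cells for 24hr at 37C, and luminescence is read after One-Glo.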

[18] = target: Nuclear receptor subfamily 1 group I member 2 (Homo sapiens) (UniProt O75469); assay: Human pregnane X receptor (PXR) activation by small molecules, qHTS assay (AID 1346985); conditions: DPX-2 HepG2 CYP3A4-luciferase, 24 h; series mostly up to 38.3 µM; also: nearly all actives have a fitted effect of over 40% in size
In short: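 DPX-2 cells (HepG2 co-transfected with a PXR response element and a CYP3A4-promoter luciferase construct) were seeded at 2,000 per well, rested 5 hr at 37C, then exposed to DMSO-dissolved compounds for 24 hr. Activation was read as luciferase luminescence.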

In the case of O=C(O)[C@H](O)[C@@H](O)[C@H](O[C@@H]1O[C@H](CO)[C@H](O)[C@H](O)[C@H]1O)[C@H](O)CO, the Potency [1] is reported as “inactive”, the Potency [2] is reported as “inactive” and the Potency [3] is reported as “inactive”. For the same compound, the Potency [4] was “inactive”, the Potency [5] was “inactive” and the outcome [6] was “inactive”. The Potency [7] was “inactive”, the Potency [8] was “inactive” and the Potency [9] was “inactive”. The Potency [10] was “inactive”, the Potency [11] was “inactive” and the Potency [12] was “inactive”. The Potency [13] was “inactive”.

With CC(C(=O)O)c1ccc2c(c1)[nH]c1ccc(Cl)cc12 (stereo unspecified) the Potency [14] was “inactive”, the Potency [1] was “inactive” and the Potency [3] was “inactive”. The Potency [15] was “inactive”, the Potency [5] was “inactive” and the outcome [6] was “inactive”. The Potency [7] was “inactive”, the Potency [16] was “inactive” and the Potency [9] was “inactive”. For the same compound, the Potency [10] was “inactive”, the Potency [11] was “inactive” and the Potency [17] was “inactive”. The Potency [18] was “inactive” and the Potency [12] was “inactive”.

For Nc1ccc(Oc2ccc(Cl)cc2)cc1, the Potency [14] was 18.9 µM (active), the Potency [3] was “inactive” and the Potency [15] was “inactive”. For the same compound, the Potency [4] was “inactive”, the Potency [7] was “inactive” and the Potency [16] was “inactive”. The Potency [9] was “inactive”, the Potency [10] was “inactive” and the Potency [11] was 33.6 µM (active). For the same compound, the Potency [12] was 39.1 µM (active) and the Potency [13] was 2.47 µM (active).

For COc1ccc2c(c1)c(CC(=O)OC/C=C(\C)CC/C=C(\C)CCC=C(C)C)c(C)n2C(=O)c1ccc(Cl)cc1, the Potency [1] was “inactive”, the Potency [2] was “inactive” and the Potency [15] was “inactive”. The Potency [4] was “inactive”, the Potency [5] was “inactive” and the outcome [6] was “inactive”. The Potency [7] was “inactive”, the Potency [16] was “inactive” and the Potency [8] was “inactive”. The Potency [9] was “inactive”, the Potency [10] was “inactive” and the Potency [13] was 15.5 µM (active).

For CCCCCCC1CCCC(=O)O1 (stereo unspecified), the Potency [1] was “inactive”, the Potency [2] was “inactive” and the Potency [3] was “inactive”. The Potency [15] was “inactive”, the Potency [5] was “inactive” and the outcome [6] was “inactive”. For the same compound, the Potency [7] was “inactive”, the Potency [8] was “inactive” and the Potency [9] was “inactive”. For the same compound, the Potency [13] was “inactive”.

For CC1=CCC(=C(C)C)CC1, the Potency [14] was “inactive”, the Potency [1] was “inactive” and the Potency [2] was “inactive”. For the same compound, the Potency [3] was “inactive”, the Potency [15] was “inactive” and the Potency [4] was “inactive”. For the same compound, the Potency [7] was “inactive”, the Potency [8] was “inactive” and the Potency [9] was “inactive”. The Potency [10] was “inactive”, the Potency [11] was 43.3 µM (active) and the Potency [12] was “inactive”. The Potency [13] was 79.6 µM (active).

With c1ccc(SSc2ccccc2)cc1 the Potency [1] was “inactive”, the Potency [2] was “inactive” and the Potency [15] was “inactive”. The Potency [5] was “inactive”, the outcome [6] was “inactive” and the Potency [7] was “inactive”. For the same compound, the Potency [16] was “inactive”, the Potency [9] was “inactive” and the Potency [10] was “inactive”. For the same compound, the Potency [11] was 27.5 µM (active) and the Potency [13] was 22.6 µM (active).

In the case of Cc1ccc(O)c(N)c1, the Potency [1] is reported as “inactive”, the Potency [3] is reported as “inactive” and the Potency [15] is reported as “inactive”. For the same compound, the Potency [4] was “inactive”, the Potency [5] was “inactive” and the outcome [6] was “inactive”. For the same compound, the Potency [16] was “inactive”, the Potency [8] was 61.2 µM (active) and the Potency [9] was “inactive”. The Potency [10] was “inactive”, the Potency [11] was 48.6 µM (active) and the Potency [12] was 35.6 µM (active).

For CCC(=O)OC(=O)CC, the Potency [14] was “inactive”, the Potency [1] was “inactive” and the Potency [2] was 54 µM (active). For the same compound, the Potency [3] was “inactive”, the Potency [15] was “inactive” and the Potency [4] was “inactive”. The Potency [5] was “inactive”, the outcome [6] was “inactive” and the Potency [7] was “inactive”. The Potency [16] was “inactive”, the Potency [8] was “inactive” and the Potency [9] was “inactive”. For the same compound, the Potency [11] was “inactive”, the Potency [12] was 62.8 µM (active) and the Potency [13] was “inactive”.
